ChEMBL document CHEMBL1961873, “Compounds: GSK PKIS; Assays: Nanosyn kinase panel” (2012)

target: Epidermal growth factor receptor (Homo sapiens) (UniProt P00533); conditions: at 0.1 µM
Sequence (P00533 whole entry): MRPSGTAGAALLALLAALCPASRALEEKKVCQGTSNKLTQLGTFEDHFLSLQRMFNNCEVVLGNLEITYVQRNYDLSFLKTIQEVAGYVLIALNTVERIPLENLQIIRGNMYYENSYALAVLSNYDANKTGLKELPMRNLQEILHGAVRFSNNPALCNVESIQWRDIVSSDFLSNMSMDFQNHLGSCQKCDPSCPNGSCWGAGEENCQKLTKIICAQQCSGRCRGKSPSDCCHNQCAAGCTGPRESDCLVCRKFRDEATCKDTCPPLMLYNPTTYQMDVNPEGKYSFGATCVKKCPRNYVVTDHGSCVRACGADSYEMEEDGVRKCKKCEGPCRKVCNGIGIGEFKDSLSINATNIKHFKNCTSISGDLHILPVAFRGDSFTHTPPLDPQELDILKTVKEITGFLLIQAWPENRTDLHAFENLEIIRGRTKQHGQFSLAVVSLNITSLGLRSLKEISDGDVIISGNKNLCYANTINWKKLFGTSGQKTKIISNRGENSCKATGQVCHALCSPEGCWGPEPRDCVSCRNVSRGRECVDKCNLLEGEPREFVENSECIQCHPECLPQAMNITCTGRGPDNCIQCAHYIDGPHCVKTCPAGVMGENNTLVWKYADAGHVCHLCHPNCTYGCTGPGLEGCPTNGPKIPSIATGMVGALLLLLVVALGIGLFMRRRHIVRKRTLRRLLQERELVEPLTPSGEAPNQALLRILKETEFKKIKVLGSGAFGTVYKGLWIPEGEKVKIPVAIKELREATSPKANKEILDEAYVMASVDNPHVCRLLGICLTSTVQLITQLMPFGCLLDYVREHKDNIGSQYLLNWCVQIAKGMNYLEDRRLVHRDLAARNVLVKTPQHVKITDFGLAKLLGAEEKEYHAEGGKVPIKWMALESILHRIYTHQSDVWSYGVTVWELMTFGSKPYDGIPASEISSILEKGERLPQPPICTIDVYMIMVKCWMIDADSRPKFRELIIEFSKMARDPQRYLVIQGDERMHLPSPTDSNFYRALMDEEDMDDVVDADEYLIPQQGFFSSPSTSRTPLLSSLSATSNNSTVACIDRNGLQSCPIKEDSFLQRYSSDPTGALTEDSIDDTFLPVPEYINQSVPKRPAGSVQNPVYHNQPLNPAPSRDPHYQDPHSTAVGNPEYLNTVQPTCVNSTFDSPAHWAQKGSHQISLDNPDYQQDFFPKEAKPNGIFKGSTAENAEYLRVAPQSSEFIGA

| SMILES | inhibition [%] |
| --- | --- |
| Nc1nc(-c2cccc(Cl)c2)c(-c2ccc3ncccc3n2)s1 | 0.13 |
| CNC(=O)c1cncc(/C=C/c2ccccc2Cl)c1 | 2.35 |
| CCn1c(-c2nonc2N)nc2c(C#CC(C)(C)O)ncc(OC3CCNCC3)c21 | 1.89 |
| CCn1c(-c2nonc2N)nc2ccccc21 | 2.08 |
| Cc1ccc(O)cc1Nc1ccnc2cc(-c3ccccn3)ccc12 | 57.7 |
| Nc1ncc(-c2cccc(S(N)(=O)=O)c2)c2scc(-c3ccc(F)c(Cl)c3)c12 | 0.5 |
| COc1cc2c(cc1Nc1nc(Nc3ccsc3C(N)=O)c3cc[nH]c3n1)N(C(=O)CN(C)C)CCC2(C)C | 1.56 |
| COc1ccc2[nH]c3c4[nH]c5ccc(OC)cc5c4c4c(c3c2c1)C(=O)NC4=O | 2.87 |
| COc1ccc(-c2cc(-c3c[nH]nc3-c3ccccn3)ccn2)cc1 | 1.65 |
| c1cc(-c2cnn3nc(N4CCOCC4)ccc23)nc(NC2CC2)n1 | 4.04 |
| NS(=O)(=O)c1ccc(Nc2ncc(-c3ccccc3)o2)cc1 | 1.02 |
| CCN(CC)S(=O)(=O)c1ccc(OC)c(Nc2ncc(-c3ccccc3)o2)c1 | 3.51 |
| CC(=O)NCc1cccc(C#Cc2cncnc2Nc2ccc(OCc3cccc(F)c3)c(Cl)c2)c1 | 61.2 |
| COc1ccc(-c2oc3ncnc(N)c3c2-c2ccc(NC(=O)Nc3cc(C(F)(F)F)ccc3F)cc2)cc1 | 2.43 |
| CCn1cc(-c2ccnc3[nH]ccc23)c(-c2cccc(NC(=O)Nc3ccc(OCc4ccccc4)cc3)c2)n1 | -1.36 |

target: Epidermal growth factor receptor (Homo sapiens) (UniProt P00533); conditions: at 1 µM

| SMILES | inhibition [%] |
| --- | --- |
| O=C(Nc1n[nH]c2cc(-c3ccc(F)cc3)ccc12)C1CC1 | 4.27 |
| CNC(=O)c1cccc(C#Cc2cncnc2Nc2ccc(OCc3cccc(F)c3)c(Cl)c2)c1 | 82.2 |
| COc1cccc(-c2c[nH]c3c(N/N=C/c4ccncc4)ncnc23)c1 | 41.9 |
| CCn1c(-c2nonc2N)nc2cnc(Oc3cccc(NC(=O)c4ccc(N(C)C)cc4)c3)cc21 | 1.68 |
| COc1ccc(-c2cc3c(N)ncnc3o2)cc1 | 2 |
| c1ccc(-c2nc3n(c2-c2ccc4c(c2)OCO4)CCC3)nc1 | 0.21 |
| FC(F)(F)c1cccc(-c2nn3ncccc3c2-c2ccnc(Nc3ccc4c(c3)OCCO4)n2)c1 | 45.3 |
| CC(C)COC(=O)c1ccc2c(c1)/C(=C/Nc1ccc(S(N)(=O)=O)cc1)C(=O)N2 | 4.58 |
| COc1ccc(-c2nn3ncccc3c2-c2ccnc(Nc3ccc4c(c3)OCCO4)n2)cc1 | 34.1 |
| CN1CCC(n2cnc(-c3ccc(F)cc3)c2-c2ccnc(N)n2)CC1 | 12.2 |
| N#Cc1c(NC(=O)c2ccc(F)cc2)sc2c1CCCC2 | 1.78 |
| COC(=O)Nc1nc2ccc(S(=O)(=O)c3ccc(NC(=O)Nc4cc(C(F)(F)F)ccc4F)cc3)cc2[nH]1 | 7.04 |
| NS(=O)(=O)c1ccc(N/N=C2\C(=O)Nc3ccc4ncccc4c32)cc1 | 6.7 |
| [O-][S+]1CCN(Cc2ccc(-c3ccc4ncnc(Nc5ccc(OCc6cccc(F)c6)c(Cl)c5)c4c3)o2)CC1 | 83.5 |
| Cc1cccc2c1NC(=O)/C2=N\Nc1ccc(S(N)(=O)=O)cc1 | 9.39 |
| CS(=O)(=O)CCNCc1ccc(-c2ccc3ncnc(Nc4ccc(OCc5ccccc5)c(C(F)(F)F)c4)c3c2)o1 | 71.2 |

| SMILES | inhibition [%] |
| --- | --- |
| Nc1nc(-c2cccc(Cl)c2)c(-c2ccc3ncccc3n2)s1 | 6.93 |
| CNC(=O)c1cncc(/C=C/c2ccccc2Cl)c1 | 6.18 |
| CCn1c(-c2nonc2N)nc2c(C#CC(C)(C)O)ncc(OC3CCNCC3)c21 | 3.18 |
| CCn1c(-c2nonc2N)nc2ccccc21 | 1.93 |
| Cc1ccc(O)cc1Nc1ccnc2cc(-c3ccccn3)ccc12 | 91.9 |
| Nc1ncc(-c2cccc(S(N)(=O)=O)c2)c2scc(-c3ccc(F)c(Cl)c3)c12 | 14.2 |
| COc1cc2c(cc1Nc1nc(Nc3ccsc3C(N)=O)c3cc[nH]c3n1)N(C(=O)CN(C)C)CCC2(C)C | 9.19 |
| COc1ccc2[nH]c3c4[nH]c5ccc(OC)cc5c4c4c(c3c2c1)C(=O)NC4=O | 23.3 |
| COc1ccc(-c2cc(-c3c[nH]nc3-c3ccccn3)ccn2)cc1 | 6.06 |
| c1cc(-c2cnn3nc(N4CCOCC4)ccc23)nc(NC2CC2)n1 | 6.33 |
| NS(=O)(=O)c1ccc(Nc2ncc(-c3ccccc3)o2)cc1 | 1.18 |
| CCN(CC)S(=O)(=O)c1ccc(OC)c(Nc2ncc(-c3ccccc3)o2)c1 | 3.96 |
| CC(=O)NCc1cccc(C#Cc2cncnc2Nc2ccc(OCc3cccc(F)c3)c(Cl)c2)c1 | 75.8 |
| COc1ccc(-c2oc3ncnc(N)c3c2-c2ccc(NC(=O)Nc3cc(C(F)(F)F)ccc3F)cc2)cc1 | 2.22 |
| CCn1cc(-c2ccnc3[nH]ccc23)c(-c2cccc(NC(=O)Nc3ccc(OCc4ccccc4)cc3)c2)n1 | 2.86 |
